This passage reports growth results from PubChem BioAssay (NCI).

Each structure is given as a SMILES string. Compounds without any hit were thinned out: in the full panel of roughly 83,000, 20% have a hit.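 Growth was measured after 48 h exposure to one concentration of compound in 96-well plates. Values under 10 count as active.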 Values without a mark were called inactive. Calls of active or inactive are those of the source.

The subject of this assay is MDA-MB-468 breast. As to the kind of experiment: NCI-60 one-dose screen, 48 h (100 = growth as untreated, 0 = no growth, -100 = all killed). The settings on record: 10 µM unless noted.
Regarding `C[C@@]1(C(=O)Nc2ccc(F)nc2)CCCN1c1nc(Nc2cc(C3CC3)[nH]n2)c2cccn2n1`, the growth is 13.1%.
For `COc1cc(-c2cc(=O)oc3cc(O)ccc23)c(OC)c2c1OCO2` the value was 67.7%.
Take `COc1ccc2[nH]cc(C3(c4c[nH]c5ccc(OC)cc45)C(=O)Nc4ccc(Cl)cc43)c2c1`: the growth was 97.7%.
With `Cc1cc(N=C2C=CC(=[N+](C)C)C=C2)c(N)cc1N`, the growth is 39.6%.
Take `NC1=C(Br)C(=O)c2ncccc2C1=O`: the growth is -14.8% (active).
Next, `Fc1cc2c(cc1Cl)N(c1ncnc3ccc(-c4ccc5n[nH]nc5c4)cc13)CC2`: 40.2%.
For the compound `CCC(C)(O)c1ccc(C)cc1` (stereo not drawn), the growth is 110%.
On to `COc1ccc(C2C(C#N)=C(N)Oc3c2sc2c(C)cccc32)cc1` (stereo not drawn), for which the growth was 8.47% (active).
As to `CN(C)CCN1C(=O)c2cccc3c(N)ccc(c23)C1=O`, the growth was 38.7%.
In the case of `CC(C)(C)c1[nH]nc2c1C(c1cc3ccccc3[nH]c1=O)Nc1cc(C(=O)Nc3ccc(Cl)cc3)ccc1N2` (stereo not drawn), the growth is -15.9% (active).
For `COc1ccc(-c2cc(-c3ccc(Cl)cc3)nc(SCCCC(=O)NO)n2)cc1OC` the value was -55.5% (active); for `Cc1ccc(NC(=O)c2sc3nc(C)c(C(O)c4ccccc4)cc3c2N)cc1` (stereo not drawn), 18.6%.
With `O=C(Nc1ccccc1)NS(=O)(=O)c1c[nH]c(=S)[nH]c1=O`, the growth was 112%.
In the case of `O=C(O)CCCCSCCCCC(=O)O`, the growth is 95.3%.
Regarding `CN1CCN(CCNc2nc(-c3cccc(NS(=O)(=O)c4cccc5c(N(C)C)cccc45)c3)cs2)CC1`, the growth was 42.9%.
For `O=C1/C(=C\c2ccc(F)cc2)CN(C(=O)c2ccccc2F)C/C1=C\c1ccc(F)cc1` the value was -74% (active); for `C=CCOC(=O)C1=C(C)N(CC)C(=O)N(CC)C1c1c(Cl)n(C)c2ccccc12` (stereo not drawn), 98.2%.
As to `CC(=O)c1nn(-c2ccc(C)cc2)cc1C(=O)c1cc2c(ccc3ccccc32)oc1=O`, the growth was 118%.
For `COc1ccc(COC(=O)CC(C)C)cc1`, the growth is 102%.
For `CC(C)C/C=C/C=C/C(=O)N[C@@H](CC(N)=O)C(=O)N[C@@H]1C(=O)N[C@H](c2ccc(O)cc2)C(=O)N[C@H](CCCN)C(=O)N[C@H]([C@@H](C)O)C(=O)N[C@H](c2ccc(O)cc2)C(=O)N[C@H](c2ccc(O)cc2)C(=O)N[C@H]([C@H](C)O)C(=O)N[C@H](Cc2ccccc2)C(=O)N[C@H](CCCN)C(=O)N[C@H](c2ccc(O[C@H]3O[C@@H](CO)[C@@H](O)[C@@H](O)[C@H]3O[C@@H]3O[C@H](CO)[C@H](O)[C@H](O)[C@@H]3O)cc2)C(=O)N[C@H]([C@H](C)O)C(=O)N[C@H](c2ccc(O)cc2)C(=O)NCC(=O)N[C@H](CC(C)C)C(=O)N[C@H](C)C(=O)N[C@H](c2ccc(O)c(Cl)c2)C(=O)O[C@@H]1C(N)=O`, the growth was 66.7%.
Next, `Nc1n[nH]c2cccc(C#Cc3cccc(NC(=O)c4cccc(OC(F)(F)F)c4)c3)c12`: 106%; `O=S(=O)(Cc1ccccc1)c1ccccc1`: 102%.
For `Nc1c(C(=O)c2ccc(Br)cc2)sc2nc3c(cc12)CCCC3` the value was 79.1%; for `COc1ccc2c(c1)CC[C@H](O)/C2=C/c1cc(OC)c(OC)c(OC)c1`, 17.6%; for `COc1ccc(/C(C#N)=C2C=C/C(=N/O)c3ccccc3\2)cc1`, 37.1%.
As to `O=C(N/N=C/c1ccc(O)cc1O)c1ccc(Nc2ccnc(C(F)(F)F)c2)cc1`, the growth was 29.5%.
For `CCN(CC)CCCNc1cccc2c(C)cc(OC)nc12` the value was 74.8%; for `CCOc1nc(-c2ccccc2)cc2c(O)c(-c3nnco3)[nH]c(=O)c12`, 16.6%.
For `CC(=O)c1ccc(N2C(=O)c3ccc(Oc4ccccc4)cc3C2=O)cc1` the value was 105%.
Next, `CC(C)NC(=O)c1cc(-c2ccc(NC(=O)Nc3ccc(N4CCOCC4)c(C(F)(F)F)c3)cc2)nc2cccnc12`: 92.1%; `C=C(C)[C@@H]1CC[C@]2(C#N)CC[C@]3(C)[C@H](CC[C@@H]4[C@@]5(C)CCCNC(C)(C)[C@@H]5CC[C@]43C)[C@@H]12`: 19.3%; `CCN(CC)CC(O)CNc1ccnc2cc(Cl)c(Cl)cc12` (stereo not drawn): 83.5%.
Consider `CN1CCc2c(sc3nc4n(-c5ccc(Cl)cc5)c(=O)[nH]n4c(=O)c23)C1`, for which the growth is 114%.
